# Measured values reported in PubChem BioAssay.
# Activity calls are given as the source filed them.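 Rule for the calls, unless noted: active = inhibition at or above 50% relative to wild type and mutant plate controls; inactive = inhibition below 50%.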
# What was measured:
# [1] = inhibitors of TNFa-induced NFkB p65 translocation, primary screen, imaging, HUVEC, MLSMR starter and 10KST1 sets (AID 438;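 active = inhibition above 20% together with a positive visual image hit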;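 note: compound added about 3h40 before a 20 min TNFalpha stimulation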;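 for inhibition: signal is the nuclear over cytoplasmic p65 intensity ratio per well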); conditions: HUVEC TNFa-induced p65 nuclear translocation; cell count: measured here: nuclei count (cytotoxicity indicator), at 2.08 µM; inhibition: at 2 µM, stronger effect = higher value, 0% TNFa-plus-vehicle, 100% no-TNFa wells
# [2] = inhibitors of mutant huntingtin aggregation, primary screen, imaging, exon1htt(103Q)mCFP cells, high-content imaging (AID 483;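 active = visual image review flags a hit and inhibition of aggregation exceeds 20%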;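 note: compound exposure lasted 3 days before fixation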;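 for nuclei count: percent of the per-plate median nuclei count of sample wells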); conditions: exon1htt(103Q)mCFP cell line, aggregate imaging, at 2 µM; inhibition of aggregation: stronger effect = higher value; nuclei count: measured here: cell count, toxicity
# [3] = inhibitors of E-selectin induction by TNFa, primary screen, imaging, HUVEC, immunofluorescence, MLSMR starter and 10KST1 sets (AID 487;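 active = visually confirmed hit in the image check and inhibition above 20%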;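 for inhibition: signal is fraction of cell area covered by stained E-selectin grains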;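 for nuclei count: 100% = median nuclei count of all wells on the same plate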); conditions: HUVEC TNFalpha-induced E-selectin immunofluorescence imaging, at 2 µM; inhibition: stronger effect = higher value; nuclei count: measured here: cell number, toxicity
# [4] = target: Voltage-gated potassium channel subunit beta-2 (Rattus norvegicus) (UniProt P62483); test: KvBeta enzyme negative modulators, primary screen, biochemical, NADPH fluorescence (AID 622;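 active = fluorescence slope higher than the sample average by over 3 SD, cut at about -0.22 in these data, passing the limit was not always enough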;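 note: slope of raw intensity against log time taken from 70 to 1610 s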); conditions: recombinant KvBeta, 4-cyanobenzaldehyde reduction, at 10 µM, stronger effect = higher value
# Chain of Voltage-gated potassium channel subunit beta-2 (Rattus norvegicus) (P62483 whole entry, looked up): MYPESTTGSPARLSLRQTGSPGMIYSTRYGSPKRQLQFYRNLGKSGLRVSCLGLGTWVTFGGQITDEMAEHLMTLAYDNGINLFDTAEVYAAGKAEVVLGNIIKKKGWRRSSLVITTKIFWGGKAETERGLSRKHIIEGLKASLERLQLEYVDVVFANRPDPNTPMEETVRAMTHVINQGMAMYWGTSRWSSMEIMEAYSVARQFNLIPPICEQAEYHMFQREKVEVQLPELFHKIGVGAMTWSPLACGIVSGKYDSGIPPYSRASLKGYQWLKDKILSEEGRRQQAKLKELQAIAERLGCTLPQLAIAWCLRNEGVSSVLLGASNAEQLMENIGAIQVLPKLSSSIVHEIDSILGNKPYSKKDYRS
# [5] = target: Voltage-gated potassium channel subunit beta-2 (Rattus norvegicus) (UniProt P62483); test: KvBeta positive modulators, primary screen, biochemical, NADPH fluorescence (AID 623;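 active = NADPH fluorescence slope more negative than the mean of all samples by about 3 SD, 99.7% confidence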;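 note: fluorescence intensity change per second fitted from 20 to 320 s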); conditions: Recombinant KvBeta, NADPH fluorescence decrease slope, 10 min; at 10 µM; stronger effect = lower value
# [6] = target: Muscarinic acetylcholine receptor M4 (Homo sapiens) (UniProt P08173); test: compounds altering M4/GIRK thallium flux, either direction, primary screen, M4 allosteric agonist project, cell-based, HEK293 M4/GIRK, BTC-AM (AID 625;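 active = fluorescence slope after compound addition differing from the mean of all tested samples at 99.7% confidence, mostly higher but some lower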;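 note: thallium influx through GIRK channels coupled to M4 in HEK293 cells with BTC-AM dye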); conditions: at 10 µM, actives lie on both sides
# Chain of Muscarinic acetylcholine receptor M4 (Homo sapiens) (P08173 whole entry, looked up): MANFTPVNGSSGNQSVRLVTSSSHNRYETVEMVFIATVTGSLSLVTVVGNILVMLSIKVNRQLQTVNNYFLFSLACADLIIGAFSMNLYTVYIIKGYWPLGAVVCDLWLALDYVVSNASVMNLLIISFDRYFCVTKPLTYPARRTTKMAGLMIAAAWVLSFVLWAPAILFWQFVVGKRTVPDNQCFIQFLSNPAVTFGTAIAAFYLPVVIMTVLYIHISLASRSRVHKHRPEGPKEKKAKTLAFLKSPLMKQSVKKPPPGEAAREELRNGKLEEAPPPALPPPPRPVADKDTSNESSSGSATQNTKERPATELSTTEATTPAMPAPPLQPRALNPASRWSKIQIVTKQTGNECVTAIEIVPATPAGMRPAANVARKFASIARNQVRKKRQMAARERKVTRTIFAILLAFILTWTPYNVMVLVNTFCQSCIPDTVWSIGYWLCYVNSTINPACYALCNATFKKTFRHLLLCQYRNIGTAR
# [7] = inhibitors of Sendai virus-induced IRF3 signaling, primary screen, TLR/RLR signaling modifier project, cell-based, Sendai virus stimulus, luciferase, 10K MLSCN set (AID 602276;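 active = inhibition at or above 50% at 10 µM; inactive = inhibition below 50%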;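 note: firefly luciferase from ISG56 promoter only with Renilla not read in this screen; 0% = Sendai virus plus DMSO and 100% = medium plus DMSO without virus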); conditions: HEK293 RL24 IRF3 luciferase reporter, at 10 µM, stronger effect = higher value
# [8] = inhibitors of poly I:C-induced TLR3 signaling, primary screen, cell-based, poly I:C stimulus, luciferase, 10K MLSCN set (AID 602277;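 active = inhibition of the reporter signal at or above 50%; inactive = inhibition below 50%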); conditions: HEK293-TLR3 RL24 IRF3 luciferase reporter, at 10 µM, stronger effect = higher value
# [9] = inhibitors of Chlamydomonas gravitaxis, primary screen, whole organism, Chlamydomonas reinhardtii, WT vs cilia-less mutant, absorbance, 96-well (AID 463189); conditions: OD600 absorbance, 2 days, at 10 µM, stronger effect = higher value;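 note: 0% = wild type cc124 cells in DMSO and 100% = ciliumless bld1 mutant cells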
# [10] = DUSP6 inhibitors restoring Erk phosphorylation by chemical complementation, primary imaging in DUSP6-transfected HeLa (AID 609;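 active = compounds giving at least 50% inhibition in the cell-based MKP-3 phosphatase rescue imaging test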;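 for inhibition: phospho-Erk level distribution per well compared with pooled transfected vehicle control wells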); conditions: HeLa MKP-3 transfected, phospho-Erk imaging KS statistic, at 10 µM, cells stimulated with TPA for 15 min
# [11] = target: Dual specificity protein phosphatase 6 (Homo sapiens) (UniProt Q16828); test: as above; conditions: HeLa MKP-3 transfected, phospho-Erk imaging KS statistic; at 10 µM; stronger effect = higher value; cells stimulated with TPA for 15 min
# Chain of Dual specificity protein phosphatase 6 (Homo sapiens) (Q16828 whole entry, looked up): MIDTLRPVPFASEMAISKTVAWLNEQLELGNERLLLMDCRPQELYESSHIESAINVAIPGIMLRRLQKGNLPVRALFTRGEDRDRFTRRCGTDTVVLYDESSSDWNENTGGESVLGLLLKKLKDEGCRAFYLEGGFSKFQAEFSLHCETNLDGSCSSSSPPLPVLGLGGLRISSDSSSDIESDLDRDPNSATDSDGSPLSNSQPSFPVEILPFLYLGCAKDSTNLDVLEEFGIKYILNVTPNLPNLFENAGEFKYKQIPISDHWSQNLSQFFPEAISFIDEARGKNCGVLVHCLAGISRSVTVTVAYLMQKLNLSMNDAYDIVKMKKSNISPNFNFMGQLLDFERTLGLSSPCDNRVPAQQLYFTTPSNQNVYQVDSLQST
# [12] = target: Alpha-2C adrenergic receptor (Homo sapiens) (UniProt P18825); test: modulators of alpha2C/GIRK thallium flux, primary screen, cell-based, HEK293 alpha2C/GIRK1/2 (AID 624;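 active = fluorescence slope after compound addition differing from the mean of all screened samples at 99.7% confidence, in either direction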;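 note: slope of fluorescence ratio to pre-addition baseline per second over 15 to 24 s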); conditions: thallium flux BTC fluorescence, at 10 µM, actives lie on both sides
# Chain of Alpha-2C adrenergic receptor (Homo sapiens) (P18825 whole entry, looked up): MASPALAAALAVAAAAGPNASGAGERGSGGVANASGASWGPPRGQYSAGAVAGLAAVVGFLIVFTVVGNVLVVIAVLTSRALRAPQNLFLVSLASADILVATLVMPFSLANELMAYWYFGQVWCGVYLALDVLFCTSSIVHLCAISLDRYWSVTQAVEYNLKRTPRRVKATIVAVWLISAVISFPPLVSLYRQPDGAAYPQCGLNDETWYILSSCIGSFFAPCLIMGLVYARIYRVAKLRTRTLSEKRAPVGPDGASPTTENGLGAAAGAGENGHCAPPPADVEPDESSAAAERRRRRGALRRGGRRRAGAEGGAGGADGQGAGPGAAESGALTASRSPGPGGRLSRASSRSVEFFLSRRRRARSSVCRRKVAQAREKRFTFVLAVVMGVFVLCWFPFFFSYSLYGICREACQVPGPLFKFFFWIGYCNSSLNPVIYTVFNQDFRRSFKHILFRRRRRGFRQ
# [13] = inhibitors of larval lipid processing in zebrafish, primary screen, whole organism, PED6 fluorescence, gall bladder and intestine (AID 686;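 active = a full or partial loss of lipid-probe fluorescence in the fish gall bladder, intestine or both, judged by eye; inactive = no fluorescence loss, or compound toxic to the fish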;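 note: larvae 5 to 7 days old with five fish per well; signal comes from phospholipase A2 cleavage of quenched PED6 carried via bile; overnight exposure to compound and PED6 before scoring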); conditions: Zebrafish larvae PED6 lipid processing, fluorescence scoring; screened at 20 µM (by protocol)
# [14] = measured here: cell density z-score
# [15] = measured here: nuclear c-Myc green intensity z-score
# [16] = measured here: nuclear pErk red intensity z-score, stronger effect = higher value
structure (smiles),measurement,setting,value
Nc1nc(C(=O)N2CCOCC2)nn1S(=O)(=O)c1ccc(Cl)cc1,cell count,[1],177
same,inhibition,[1],23.2% (active)
same,inhibition of aggregation,[2],-3.7% (inactive)
same,nuclei count,[2],103%
same,nuclei count,[3],145%
same,fluorescence slope,[4],-0.59 (inactive)
same,NADPH fluorescence slope,[5],-2.7e-05 (inactive)
same,fluorescence slope,[6],0.00923 (inactive)
same,inhibition,[7],11% (inactive)
same,inhibition,[8],15.9% (inactive)
CC(C(=O)N1CC2(C)CC1CC(C)(C)C2)N1C(=O)c2ccccc2C1=O (stereo not given),cell count,[1],239
same,inhibition,[1],5.1% (inactive)
same,inhibition of aggregation,[2],14.3% (inactive)
same,nuclei count,[2],99.8%
same,inhibition,[3],-114% (inactive)
same,nuclei count,[3],95.5%
same,fluorescence slope,[4],-0.504 (inactive)
same,NADPH fluorescence slope,[5],-5.6e-05 (inactive)
same,fluorescence slope,[6],0.00376 (inactive)
same,inhibition,[7],20.7% (inactive)
same,inhibition,[8],17.3% (inactive)
COc1ccc(CCNC(=O)C2CCN(Cc3nc(-c4cccc(Cl)c4)oc3C)CC2)cc1OC,cell count,[1],400
same,inhibition,[1],6% (inactive)
same,inhibition of aggregation,[2],17.8% (inactive)
same,nuclei count,[2],94.3%
same,inhibition,[3],-12.2% (inactive)
same,nuclei count,[3],86.6%
same,fluorescence slope,[4],-0.584 (inactive)
same,NADPH fluorescence slope,[5],-1.7e-05 (inactive)
same,fluorescence slope,[6],0.00471 (inactive)
same,inhibition,[7],6.77% (inactive)
same,inhibition,[8],-17.9% (inactive)
COc1cc(Cn2c(C(=O)O)cc3sccc32)cc(OC)c1OC,cell count,[1],434
same,inhibition,[1],8.6% (inactive)
same,inhibition of aggregation,[2],2.5% (inactive)
same,nuclei count,[2],98.8%
same,nuclei count,[3],140%
same,fluorescence slope,[4],-0.562 (inactive)
same,NADPH fluorescence slope,[5],-0.000122 (inactive)
same,fluorescence slope,[6],0.00343 (inactive)
same,inhibition,[7],14.9% (inactive)
same,inhibition,[8],20.9% (inactive)
Nc1nc2c(ncn2COC(CO)CO)c(=O)[nH]1,inhibition,[9],3.53% (inactive)
CCSC(N)=Nc1ccc(C(F)(F)F)cc1,inhibition,[9],3.43% (inactive)
CC(COc1ccc(/C=C/c2ccccc2)cc1)[N+](C)(C)C (stereo not given),inhibition,[9],52% (active)
NC(N)=NCCC[C@H](N)C(=O)O,inhibition,[9],-8.92% (inactive)
Cc1cn[nH]c1,inhibition,[9],7.85% (inactive)
O=S(=O)(NCCNC/C=C/c1ccc(Br)cc1)c1cccc2cnccc12,inhibition,[9],19.5% (inactive)
CC1(C)CCC2=C(O1)c1ccccc1C(=O)C2=O,inhibition,[9],153% (active)
N[C@@H](Cc1cnc[nH]1)C(=O)O,inhibition,[9],-1.75% (inactive)
NC[C@H](O)c1ccc(O)c(O)c1,inhibition,[9],6.74% (inactive)
N=C(N)SCCN,inhibition,[9],-11.5% (inactive)
C[C@]12C=CC(=O)C=C1CC[C@@H]1C2=CC[C@]2(C)[C@@H](C(=O)CN3CCN(c4cc(N5CCCC5)nc(N5CCCC5)n4)CC3)CC[C@@H]12,inhibition,[9],3% (inactive)
O=NN(CCCl)C(=O)NCCCl,inhibition,[9],6.33% (inactive)
Nc1ncnc2c1ncn2[C@@H]1O[C@H](COP(=O)(O)OP(=O)(O)OP(=O)(O)OP(=O)(O)OC[C@@H]2O[C@H](n3cnc4c(N)ncnc43)C(O)[C@@H]2O)[C@H](O)C1O (stereo not given in full),inhibition,[9],15% (inactive)
Nc1ncnc2c1ncn2C1CCCC1,inhibition,[9],-2.12% (inactive)
N#C/C(=C\c1ccc(O)c(O)c1)C(=O)c1ccc(O)c(O)c1,inhibition,[9],2.24% (inactive)
O=C(O)CCCC[C@@H]1CCSS1,inhibition,[9],4.4% (inactive)
Cn1ccc2cc3c(cc21)CCN3C(=O)Nc1cccnc1,inhibition,[9],9.75% (inactive)
CNCC(O)c1ccc(O)c(O)c1 (stereo not given),inhibition,[9],4.49% (inactive)
CC(C)[N+]1(C)[C@@H]2CC[C@H]1CC(OC(=O)C(CO)c1ccccc1)C2 (stereo not given in full),cell count,[1],466
same,inhibition,[1],-3.8% (inactive)
same,inhibition,[3],-89.2% (inactive)
same,nuclei count,[3],94.7%
same,z-score,[10]; [14],1.04
same,z-score,[10]; [15],-0.0729
same,z-score,[10]; [16],-1.49
same,inhibition,[11],25.7% (inactive)
same,fluorescence slope,[4],-0.497 (inactive)
same,NADPH fluorescence slope,[5],-5.7e-05 (inactive)
same,slope,[12],0.00449 (inactive)
same,inhibition,[7],-5.72% (inactive)
same,inhibition,[8],28.4% (inactive)
CC(=O)O[C@]1(C(C)=O)CC[C@H]2[C@@H]3C=C(Cl)C4=CC(=O)[C@@H]5C[C@@H]5[C@]4(C)[C@H]3CC[C@@]21C,inhibition,[9],6.43% (inactive)
C[C@@H](Oc1ccc(Oc2cnc3ccc(Cl)cc3n2)cc1)C(=O)O,inhibition,[9],9.86% (inactive)
Nc1nc(SCc2ccc([N+](=O)[O-])cc2)c2ncn([C@@H]3O[C@H](CO)[C@H](O)C3O)c2n1 (stereo not given in full),inhibition,[9],-2.89% (inactive)
OC[C@H]1O[C@@H](n2cnc3cncnc32)[C@H](O)[C@@H]1O,inhibition,[9],6.38% (inactive)
CNCCC(Oc1ccccc1OC)c1ccccc1 (stereo not given),inhibition,[9],13.4% (inactive)
CCCn1c(=O)c2[nH]c(-c3ccc(S(=O)(=O)O)cc3)nc2n(CCC)c1=O,inhibition,[9],1.25% (inactive)
CCn1cc(C(=O)O)c(=O)c2ccc(C)nc21,cell count,[1],578
same,inhibition,[1],-2.8% (inactive)
same,inhibition,[3],-83.2% (inactive)
same,nuclei count,[3],111%
same,z-score,[10]; [14],2.22
same,z-score,[10]; [15],-0.0952
same,z-score,[10]; [16],0.302
same,inhibition,[11],5.42% (inactive)
same,fluorescence slope,[4],-0.455 (inactive)
same,NADPH fluorescence slope,[5],-3.9e-05 (inactive)
same,slope,[12],0.00465 (inactive)
same,outcome,[13],inactive
same,inhibition,[7],15.8% (inactive)
same,inhibition,[8],40.1% (inactive)
CCCC(CCC)C(=O)O,inhibition,[9],2.56% (inactive)
NC(=O)c1ccccc1,inhibition,[9],-2.55% (inactive)
O=c1[nH]c2cc(Cl)ccc2c(O)c1-c1ccc(Oc2ccccc2)cc1,inhibition,[9],5.4% (inactive)
CC1CCN=C(N)S1 (stereo not given),inhibition,[9],0.783% (inactive)
C=CC1(C)CC(=O)C2(O)C(C)(O1)C(OC(C)=O)C(O)C1C(C)(C)CCC(O)C12C (stereo not given),inhibition,[9],-1.2% (inactive)
NCCNS(=O)(=O)c1cccc2cnccc12,inhibition,[9],-4.46% (inactive)
Oc1cc(O)c2c(c1)O[C@H](c1ccc(O)c(O)c1)[C@@H](O)C2,inhibition,[9],2.87% (inactive)
C[C@]12CC[C@@H]3c4ccc(O)cc4CC[C@H]3[C@@H]1CC[C@@H]2O,inhibition,[9],5.14% (inactive)
CC(C(O)c1ccc(O)cc1)N1CCC(Cc2ccccc2)CC1 (stereo not given),inhibition,[9],1.86% (inactive)
O=C1NCC2(CCN(CCc3ccccc3)CC2)O1,inhibition,[9],-9.32% (inactive)
N#Cc1cc2nc(O)c(O)nc2cc1[N+](=O)[O-],inhibition,[9],1.78% (inactive)
Brc1ccc([C@H]2CN3CCSC3=N2)cc1,inhibition,[9],123% (active)
CCCCS(=N)(=O)CCC(N)C(=O)O (stereo not given),inhibition,[9],-0.023% (inactive)
NC(=O)c1cccc(N)c1,inhibition,[9],3.55% (inactive)
N[C@H](C(=O)O)[C@H]1C[C@@H]1C(=O)O,inhibition,[9],2.25% (inactive)
CC(C)Cc1ccc([C@H](C)C(=O)O)cc1,inhibition,[9],8.1% (inactive)
CN=C(NC#N)Nc1ccc(C2=NNC(=O)CC2C)cc1 (stereo not given),inhibition,[9],-4.34% (inactive)
O=C(O)c1cc(=O)c2ccccc2[nH]1,inhibition,[9],9.15% (inactive)
CCCCN1CCC(COC(=O)c2cc(Cl)c(N)c3c2OCCO3)CC1,inhibition,[9],-6.29% (inactive)
CC(N)(Cc1ccc(O)c(O)c1)C(=O)O (stereo not given),inhibition,[9],6.85% (inactive)
Nc1ncnc2c1nc(Br)n2C1OC2COP(=O)(O)O[C@@H]2C1O (stereo not given in full),inhibition,[9],7.89% (inactive)
NO,inhibition,[9],-14.1% (inactive)
